# According to PubChem BioAssay (NCATS):
# Results filed as inconclusive are left out. A call without a number means that no potency is given here. Calls of active or inactive are those of the source. Unless noted, the call rests on the fitted dose curve; in most records, active means well fitted curve in the direction sought with a large enough effect; inconclusive means small, poorly fitted or top-dose-only effect, or another doubt; inactive means no such curve, though single readings can be large; an effect the other way counts as inactive or inconclusive.
# Columns and labels:
# [1] = molecular target: T1, Hexokinase-4 (Homo sapiens) + Glucokinase regulatory protein (Homo sapiens) (UniProt P35557+Q14397); assay: qHTS assay for inhibitors of recombinant human GCK-GKRP interaction: Diaphorase-coupled assay (AID 743205)
# T1 sequence (P35557 whole entry, looked up): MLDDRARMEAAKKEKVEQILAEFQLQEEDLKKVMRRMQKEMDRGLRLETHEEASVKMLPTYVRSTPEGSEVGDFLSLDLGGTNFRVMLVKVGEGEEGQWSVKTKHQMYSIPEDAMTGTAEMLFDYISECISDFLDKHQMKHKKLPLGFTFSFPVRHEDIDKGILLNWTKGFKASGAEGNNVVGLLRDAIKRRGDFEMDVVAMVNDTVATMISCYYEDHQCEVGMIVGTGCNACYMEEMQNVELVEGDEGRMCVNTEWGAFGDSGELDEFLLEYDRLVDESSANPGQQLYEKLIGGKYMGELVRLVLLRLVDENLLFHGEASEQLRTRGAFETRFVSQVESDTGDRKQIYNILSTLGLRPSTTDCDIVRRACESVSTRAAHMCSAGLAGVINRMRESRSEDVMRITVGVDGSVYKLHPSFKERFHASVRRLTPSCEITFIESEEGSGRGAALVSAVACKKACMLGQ
# T1 sequence (Q14397 whole entry, looked up): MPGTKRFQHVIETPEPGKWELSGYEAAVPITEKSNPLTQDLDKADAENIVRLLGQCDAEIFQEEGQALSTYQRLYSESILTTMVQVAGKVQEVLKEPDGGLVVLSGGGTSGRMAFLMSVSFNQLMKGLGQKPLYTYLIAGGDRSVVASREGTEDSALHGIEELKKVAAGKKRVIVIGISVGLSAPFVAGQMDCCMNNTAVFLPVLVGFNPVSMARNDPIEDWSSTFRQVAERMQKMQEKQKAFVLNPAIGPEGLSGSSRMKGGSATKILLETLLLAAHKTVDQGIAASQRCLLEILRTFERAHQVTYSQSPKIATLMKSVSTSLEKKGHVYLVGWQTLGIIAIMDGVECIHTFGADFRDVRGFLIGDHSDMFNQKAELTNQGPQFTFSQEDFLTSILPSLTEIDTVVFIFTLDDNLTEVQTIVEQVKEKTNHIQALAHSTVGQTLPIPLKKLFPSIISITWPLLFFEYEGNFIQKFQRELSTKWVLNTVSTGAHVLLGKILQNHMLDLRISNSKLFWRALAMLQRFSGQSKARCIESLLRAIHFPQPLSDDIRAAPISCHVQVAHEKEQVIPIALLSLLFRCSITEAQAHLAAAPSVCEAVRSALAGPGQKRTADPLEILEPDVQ
# Procedure, shortened: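 Resorufin fluorescence (525/590 nm), read each minute over 30 min, reports GCK activity coupled via G6PDH and diaphorase. Reaction: 10 nM GST-GCK, 10 nM FLAG-GKRP, 5 mM glucose, 0.4 mM ATP, 0.15 mM NADP+, 0.1 mM resazurin.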
# [2] = molecular target: T1, Hexokinase-4 (Homo sapiens) + Glucokinase regulatory protein (Homo sapiens); assay: qHTS assay for inhibitors of recombinant human GCK-GKRP interaction: ADP-Glo assay (AID 743206)
# Procedure, shortened: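 GST-GCK and FLAG-GKRP (15 nM each in the dispensed mix, with 2 uM S6P) react with 0.4 mM ATP and 5 mM glucose (final) in Hepes pH 7.6 for 60 min at room temperature. ADP is measured by ADP-Glo luminescence.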
# [3] = molecular target: T1, Hexokinase-4 (Homo sapiens) + Glucokinase regulatory protein (Homo sapiens); assay: qHTS assay for inhibitors of recombinant human GCK-GKRP interaction: HTRF assay (AID 743207)
# Procedure, shortened: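 HTRF read-out (ex 320 nm; 615/665 nm emission) after 60 min RT equilibration of 5 nM GST-GCK, 5 nM FLAG-GKRP, 2 uM S6P, compound and anti-FLAG/anti-GST detection antibodies; signal normalized between DMSO wells with and without GCK.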
# [4] = qHTS Assay for Identifying Gametocytocidal Compounds (AID 743244);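 further: actives lower the fluorescent signal which means gametocytes are killed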; conditions: P. falciparum 3D7 stage III-V gametocytes, alamarBlue, 72 h; max response: stronger effect = lower value
# Procedure, shortened: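 3D7 gametocytes, stages III–V, 20,000/well; cpd 72 h, 37 °C/5% CO2; + alamarBlue 24 h; fluor. Ex 525/Em 598.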
# [5] = molecular target: Atrial natriuretic peptide receptor 1 (Homo sapiens) (UniProt P16066); assay: Natriuretic polypeptide receptor (hNpr1) antagonism - Pilot screen (AID 1347049; calls by dose curve;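 further: agonist-evoked cGMP luminescence read 20 min after hNppA addition; series mostly up to about 58 µM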)
# Chain of Atrial natriuretic peptide receptor 1 (Homo sapiens) (P16066 whole entry, looked up): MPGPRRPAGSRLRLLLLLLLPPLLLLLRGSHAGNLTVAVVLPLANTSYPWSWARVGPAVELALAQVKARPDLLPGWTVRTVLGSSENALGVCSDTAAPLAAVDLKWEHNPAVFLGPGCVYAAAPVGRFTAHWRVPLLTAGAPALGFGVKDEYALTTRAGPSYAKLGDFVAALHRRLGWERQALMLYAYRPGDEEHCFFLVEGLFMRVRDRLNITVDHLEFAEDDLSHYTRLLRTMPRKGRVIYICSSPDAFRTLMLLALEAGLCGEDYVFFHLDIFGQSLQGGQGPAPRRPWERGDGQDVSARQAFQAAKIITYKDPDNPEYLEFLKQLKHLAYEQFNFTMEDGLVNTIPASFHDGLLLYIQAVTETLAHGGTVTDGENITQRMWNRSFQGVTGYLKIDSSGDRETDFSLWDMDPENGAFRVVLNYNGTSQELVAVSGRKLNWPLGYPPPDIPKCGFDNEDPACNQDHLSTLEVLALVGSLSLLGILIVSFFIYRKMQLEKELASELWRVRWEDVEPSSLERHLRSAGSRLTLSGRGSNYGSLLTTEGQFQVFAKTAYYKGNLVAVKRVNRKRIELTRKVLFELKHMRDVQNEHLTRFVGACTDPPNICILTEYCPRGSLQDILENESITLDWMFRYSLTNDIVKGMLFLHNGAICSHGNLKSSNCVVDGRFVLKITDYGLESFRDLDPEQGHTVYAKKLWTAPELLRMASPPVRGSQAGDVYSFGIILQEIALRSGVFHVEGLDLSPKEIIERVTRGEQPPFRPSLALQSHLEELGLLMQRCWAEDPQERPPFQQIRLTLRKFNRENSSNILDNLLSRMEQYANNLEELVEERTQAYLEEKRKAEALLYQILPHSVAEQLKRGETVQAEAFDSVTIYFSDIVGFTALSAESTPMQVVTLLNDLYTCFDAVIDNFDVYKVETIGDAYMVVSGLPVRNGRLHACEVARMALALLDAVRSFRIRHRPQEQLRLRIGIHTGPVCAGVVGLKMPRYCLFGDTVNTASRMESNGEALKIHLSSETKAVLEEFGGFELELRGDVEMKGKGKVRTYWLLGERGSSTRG
# Procedure, shortened: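 HEK293 cells co-expressing hNpr1 and the GloSensor pGS-40F cGMP luciferase sensor were preloaded with 2% GloSensor reagent for 2 h. Compounds were added for 30 min at room temperature, then cells were stimulated with 0.1 nM hNppA for 20 min before luminescence readout.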
# [6] = molecular target: Atrial natriuretic peptide receptor 2 (Homo sapiens) (UniProt P20594); assay: Natriuretic polypeptide receptor (hNpr2) antagonism - Pilot subtype selectivity assay (AID 1347050; calls by dose curve)
# Chain of Atrial natriuretic peptide receptor 2 (Homo sapiens) (P20594 whole entry, looked up): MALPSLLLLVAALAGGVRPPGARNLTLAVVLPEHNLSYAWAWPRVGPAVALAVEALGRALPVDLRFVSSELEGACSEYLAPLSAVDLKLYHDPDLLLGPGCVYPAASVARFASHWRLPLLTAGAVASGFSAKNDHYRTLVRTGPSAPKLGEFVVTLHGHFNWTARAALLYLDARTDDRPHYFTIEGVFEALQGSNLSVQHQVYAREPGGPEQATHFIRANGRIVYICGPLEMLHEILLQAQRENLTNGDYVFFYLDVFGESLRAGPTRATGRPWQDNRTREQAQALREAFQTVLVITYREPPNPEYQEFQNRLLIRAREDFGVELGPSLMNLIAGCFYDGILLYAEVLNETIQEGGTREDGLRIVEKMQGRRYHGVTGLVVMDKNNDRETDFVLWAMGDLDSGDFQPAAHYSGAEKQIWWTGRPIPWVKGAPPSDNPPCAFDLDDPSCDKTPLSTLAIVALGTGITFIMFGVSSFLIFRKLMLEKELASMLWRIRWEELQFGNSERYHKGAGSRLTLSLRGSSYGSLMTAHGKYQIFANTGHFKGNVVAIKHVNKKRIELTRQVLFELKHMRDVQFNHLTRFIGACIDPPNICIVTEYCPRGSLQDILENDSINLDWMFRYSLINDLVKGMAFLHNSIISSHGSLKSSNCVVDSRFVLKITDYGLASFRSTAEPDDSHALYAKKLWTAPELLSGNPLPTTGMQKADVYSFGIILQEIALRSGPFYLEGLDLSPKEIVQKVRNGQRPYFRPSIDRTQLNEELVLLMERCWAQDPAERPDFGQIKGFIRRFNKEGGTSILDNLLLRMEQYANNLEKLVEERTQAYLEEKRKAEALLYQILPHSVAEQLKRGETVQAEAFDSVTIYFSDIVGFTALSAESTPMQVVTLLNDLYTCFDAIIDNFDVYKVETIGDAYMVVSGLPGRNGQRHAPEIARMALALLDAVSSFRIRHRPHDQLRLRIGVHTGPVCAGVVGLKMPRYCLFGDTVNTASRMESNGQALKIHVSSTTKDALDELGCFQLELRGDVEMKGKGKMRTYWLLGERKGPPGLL
# Procedure, shortened: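 cGMP-sensor HEK293/hNpr2 cells; 2% GloSensor reagent 2 h RT; compounds 30 min; baseline luminescence read; 1 nM hNppC agonist 20 min RT; final luminescence read by CCD camera. Antagonism = reduced post-agonist signal.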
# [7] = NS1 protein of Zika virus - qHTS assay to identify small molecule inhibitors in human HEK 293 cells (AID 1347053); further: series mostly up to about 46 µM; nearly all actives have a fitted effect of over 55% in size
# Procedure, shortened: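 Inhibition of NS1 expression was scored in HEK 293 cells given compound 1 h ahead of MR766 virus (MOI = 0.5). Following 24 h at 37 C, two anti-NS1 antibodies generated a TR-FRET signal, scaled between uninfected and infected controls.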
# [8] = molecular target: T2, Tyrosine-protein phosphatase non-receptor type substrate 1 (Homo sapiens) + Leukocyte surface antigen CD47 (Homo sapiens) (UniProt P78324+Q08722); assay: CD47-SIRPalpha protein protein interaction - LANCE assay qHTS validation (AID 1347057; active means well fitted curve in the direction sought with a large enough effect in the signal ratio, with a control signal flat, not every such curve was filed as active; the % refers to the signal ratio; further: series mostly up to about 38 µM)
# T2 sequence (P78324 whole entry, looked up): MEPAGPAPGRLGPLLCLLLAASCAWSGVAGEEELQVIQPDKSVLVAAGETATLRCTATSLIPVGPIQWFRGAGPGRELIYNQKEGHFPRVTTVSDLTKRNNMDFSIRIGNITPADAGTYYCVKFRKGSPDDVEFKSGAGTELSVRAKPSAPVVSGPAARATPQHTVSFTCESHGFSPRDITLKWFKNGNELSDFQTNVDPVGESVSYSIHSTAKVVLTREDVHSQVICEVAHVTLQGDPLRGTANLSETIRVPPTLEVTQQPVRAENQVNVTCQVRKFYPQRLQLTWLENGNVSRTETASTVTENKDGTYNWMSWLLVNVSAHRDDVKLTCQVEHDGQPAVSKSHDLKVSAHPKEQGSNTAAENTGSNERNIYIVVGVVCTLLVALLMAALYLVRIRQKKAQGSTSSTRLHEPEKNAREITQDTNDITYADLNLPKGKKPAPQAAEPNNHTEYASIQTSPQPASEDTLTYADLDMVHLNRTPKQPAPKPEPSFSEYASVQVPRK
# T2 sequence (Q08722 whole entry, looked up): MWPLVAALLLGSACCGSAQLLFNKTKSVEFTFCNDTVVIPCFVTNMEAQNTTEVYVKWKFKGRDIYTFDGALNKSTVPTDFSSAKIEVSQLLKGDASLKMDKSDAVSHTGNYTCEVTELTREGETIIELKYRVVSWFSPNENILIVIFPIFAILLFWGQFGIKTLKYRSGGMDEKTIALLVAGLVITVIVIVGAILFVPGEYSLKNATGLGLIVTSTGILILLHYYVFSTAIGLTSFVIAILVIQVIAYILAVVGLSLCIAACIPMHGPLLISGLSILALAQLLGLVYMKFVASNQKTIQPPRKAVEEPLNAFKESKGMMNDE
# Procedure, shortened: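 First, His-tagged CD47 and Eu-labelled anti-His antibody met the compound for 30 min; next, site-specifically biotinylated SIRPalpha was added for 30 min; finally streptavidin-APC was added before reading the TR-FRET ratio.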
# [9] = molecular target: T2, Tyrosine-protein phosphatase non-receptor type substrate 1 (Homo sapiens) + Leukocyte surface antigen CD47 (Homo sapiens); assay: CD47-SIRPalpha protein protein interaction - Alpha assay qHTS validation (AID 1347059);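 further: bead proximity luminescence from CD47 binding SIRPalpha after compound preincubation with SIRPalpha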
# Procedure, shortened: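 Soluble extracellular domains: Avi-tag biotinylated SIRPalpha (25 nM) preincubated 30 min RT with compound, then 6His-CD47 (12.5 nM) 30 min; Ni-NTA acceptor and streptavidin donor beads (10 ug/mL) 30 min, AlphaScreen read. PBS pH 7.4, 0.05% IGEPAL.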
# [10] = molecular target: Parathyroid hormone/parathyroid hormone-related peptide receptor (Homo sapiens) (UniProt Q03431); assay: qHTS for PTHR1 Agonists: Optimization Screen against the NCGC LOPAC library (AID 1347079);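 further: GloSensor cAMP luminescence in HEK-293 GP2 cells expressing human PTHR1 with IBMX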
# Chain of Parathyroid hormone/parathyroid hormone-related peptide receptor (Homo sapiens) (Q03431 whole entry, looked up): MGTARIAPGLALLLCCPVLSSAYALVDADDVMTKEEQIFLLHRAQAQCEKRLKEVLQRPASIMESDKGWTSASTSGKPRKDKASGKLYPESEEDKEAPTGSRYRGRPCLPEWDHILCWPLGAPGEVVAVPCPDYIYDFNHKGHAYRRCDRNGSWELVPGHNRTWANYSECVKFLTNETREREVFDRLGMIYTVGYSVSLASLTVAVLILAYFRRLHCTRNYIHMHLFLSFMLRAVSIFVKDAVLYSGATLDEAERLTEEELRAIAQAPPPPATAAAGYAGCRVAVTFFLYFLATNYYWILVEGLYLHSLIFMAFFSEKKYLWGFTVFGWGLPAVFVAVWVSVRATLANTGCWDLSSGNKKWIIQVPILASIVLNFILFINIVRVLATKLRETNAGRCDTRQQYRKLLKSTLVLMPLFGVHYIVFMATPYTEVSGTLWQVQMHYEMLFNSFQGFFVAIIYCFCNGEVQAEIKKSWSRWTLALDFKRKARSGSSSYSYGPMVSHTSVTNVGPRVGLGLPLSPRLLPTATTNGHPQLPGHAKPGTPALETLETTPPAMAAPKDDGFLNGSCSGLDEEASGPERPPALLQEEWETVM
# Procedure, shortened: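 Compounds were tested across a qHTS titration. PTHR1-expressing GP2 cells report cAMP rises via GloSensor luminescence after 1 hr compound exposure at 37C with IBMX present.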
# [11] = tested on: Zika virus NS2B-NS3 protease (unlinked); assay: Optimization of GU AMC qHTS for Zika virus inhibitors: Unlinked NS2B-NS3 protease assay (AID 1347151); further: potency means the concentration at half of the fitted maximal effect; nearly all actives have a fitted effect of over 80% in size
# Procedure, shortened: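 Fluorescence read-out (340 nm ex / 450 nm em) of AMC peptide cleavage, taken immediately and after 15 min at room temperature (~20% conversion). Enzyme was the unlinked NS2B–NS3 complex at 25 nM in Tris pH 8.0 buffer.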
# [12] = molecular target: Lysine-specific demethylase 5B (Homo sapiens) (UniProt Q9UGL1); assay: Optimization screen for KDM5B Histone Demethylases FDH coupled qHTS against the LOPAC library (AID 1347166)
# Procedure, shortened: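 KDM5BDeltaAP (200nM final) preincubated 10 min with compound, then 12.5uM H3K4Me3, 25uM a-ketoglutarate, ascorbate, Fe(II), NAD+ and FDH added; 50mM HEPES pH 7.5, 0.01% Tween-20. NADH fluorescence (340/450 nm) change over 30 min, room temperature.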
# [13] = qHTS to identify inhibitors of the type 1 interferon - major histocompatibility complex class I in skeletal muscle: primary screen against the NCATS LOPAC collection (AID 1347405);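 further: lytic HiBiT luminescence reporting HLA-B protein level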
# Procedure, shortened: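 Cells: C25cl48 human myoblasts, HiBiT-tagged HLA-B*08:01, stimulated with IFN-beta 4.0 ng/ml. Compounds are titrated 1:4.3 over 7 points from 46 uM final and incubated 24 hrs; endogenous MHC class I is quantified by HiBiT lytic luminescence.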
# [14] = qHTS for inhibitors of adenylyl cyclases using a fission yeast platform: a pilot screen against the NCATS LOPAC library (AID 1347410)
# Procedure, shortened: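 Read-out: fbp1-GFP fluorescence by laser scanning cytometry (488 nm laser), a gain of signal when AC/cAMP-PKA signalling is inhibited. Strain CHP2027 expressing AC9, GNAS and PDE4D2; compounds at up to 57 µM; 18 h, 30C.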
# [15] = Validation qHTS assay for inhibitors of Activation Induced Cytidine Deaminase (AID): UDG Counterscreen signal (AID 1347427)
# Procedure, shortened: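 Counterscreen read of UDG activity (2 U/mL, 4/3x) in the FRET deamination format with AID (1 uM, 4/3x), DJC20/DJC23 substrates (250 nM, 4x), 4 h at room temperature. NaOH stop, fluorescence at 560 ex/665 em.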
# [16] = molecular target: Single-stranded DNA cytosine deaminase (Homo sapiens) (UniProt Q9GZX7); assay: Validation qHTS assay for inhibitors of Activation Induced Cytidine Deaminase (AID): AID signal (AID 1347429)
# Procedure, shortened: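 In this coupled qHTS, AID deaminates a FRET-labelled ssDNA substrate in the presence of UDG over 4 hr at room temperature. Compounds span up to 114 uM final.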
# [17] = Primary qHTS for inhibitors of La Crosse Virus (LACV) - induced cell death in SH-SY5Y cells (AID 1508616);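 further: top concentration of the series differs between compounds; higher means more rescue of cells from virus-induced death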
# Procedure, shortened: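 Readout was luminescence from ATPLite 1step added after a 6-day LACV infection (0.01 MOI) of SH-SY5Y cells that had received pin-transferred compound 24 hr after seeding.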
# [18] = Primary qHTS for small molecule stabilizers of the endoplasmic reticulum resident proteome: Secreted ER Calcium Modulated Protein (SERCaMP) assay (AID 1508630)
# Procedure, shortened: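 GLuc-SERCaMP-expressing SH-SY5Y cells, pretreated 16 h with compound, are challenged with thapsigargin to empty ER calcium stores; after 4 h, coelenterazine is added directly to the medium and luminescence is imaged.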
# Papain (Carica papaya) = Papain (Carica papaya) (UniProt P00784); assay: Primary qHTS assay for inhibitors of the protease papain (AID 1645873);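 further: papain turnover of Z-FR-AMC read as the AMC fluorescence gain over 10 min; series mostly up to about 50 µM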
# [19] = Primary qHTS for inhibitors of nuclear receptor binding SET domain protein 2 (NSD2) in an isogenic RCH-ACV NSD2 p.E1099K mutant (9B) (AID 1645876); further: nearly all actives have a fitted effect of over 70% in size
# [20] = molecular target: Glutathione peroxidase 1 (Homo sapiens) (UniProt P07203); assay: Primary qHTS Assay for Inhibitors of Recombinant Selenoprotein Glutathione Peroxidase 1 (GPX1) (AID 1845191); further: nearly all actives have a fitted effect of over 65% in size
# Chain of Glutathione peroxidase 1 (Homo sapiens) (P07203 whole entry, looked up): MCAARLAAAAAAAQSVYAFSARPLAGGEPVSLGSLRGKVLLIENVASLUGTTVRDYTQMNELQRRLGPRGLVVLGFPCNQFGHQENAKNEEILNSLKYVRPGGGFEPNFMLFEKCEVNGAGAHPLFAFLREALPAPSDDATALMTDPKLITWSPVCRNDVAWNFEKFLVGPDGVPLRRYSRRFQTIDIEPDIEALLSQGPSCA
# Procedure, shortened: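 Recombinant GPX1 (10 nM final) was preincubated with compound for 30 min at room temperature, then reacted with 1 mM GSH, 0.5 mM CHP, 0.5 mM NADPH and 100 nM glutathione reductase; NADPH fluorescence (340/450 nm) was read at 0 and 15 min.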
# [21] = molecular target: Phospholipid hydroperoxide glutathione peroxidase GPX4 (Homo sapiens) (UniProt P36969); assay: Primary qHTS Assay for Inhibitors of Recombinant Selenoprotein Glutathione Peroxidase 4 (GPX4) (AID 1845192); conditions: outcome: dose series up to 50 µM unless noted; further: series mostly up to about 50 µM; nearly all actives have a fitted effect of over 65% in size
# Chain of Phospholipid hydroperoxide glutathione peroxidase GPX4 (Homo sapiens) (P36969 whole entry, looked up): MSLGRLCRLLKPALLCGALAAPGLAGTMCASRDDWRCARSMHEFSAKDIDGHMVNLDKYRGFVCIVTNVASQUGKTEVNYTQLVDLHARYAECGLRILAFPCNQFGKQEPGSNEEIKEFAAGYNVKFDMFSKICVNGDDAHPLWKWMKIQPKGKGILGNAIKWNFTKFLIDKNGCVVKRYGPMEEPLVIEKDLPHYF
# Procedure, shortened: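 GR-coupled readout: 100 nM GR, 1 mM GSH, 0.5 mM NADPH; NADPH fluorescence (ex 340/em 450 nm) read at t=0 and after 15 min RT. GPX4 200 nM, preincubated 30 min with compound; substrate 0.5 mM CHP.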
# [22] = qHTS drug screen for cell cycle checkpoint inhibitors in PARPi-resistant BRCA-mutant ovarian cancer cell lines. (AID 1963452; calls by dose curve); conditions: PEO1/OlaR viability, CellTiter-Glo luminescence, 96 h, stronger effect = lower value
# Procedure, shortened: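 PEO1, PEO4 and PEO1/OlaR ovarian cancer cells, 600 per well, exposed 96 h at 37C to a dilution series. Viability read by CellTiter-Glo luminescence, normalized to DMSO and empty wells; activity summarized as Z-AUC.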
compound,measurement,setting,value
CCc1ccc(/C=C2/SC(=S)NC2=O)cc1,outcome,[1],inactive
same,outcome,[2],inactive
same,outcome,[3],inactive
same,max response,[4],30.7% (inactive)
same,Potency,[5],inactive
same,Potency,[6],inactive
same,outcome,[7],inactive
same,outcome,[8],inactive
same,Potency,[9],inactive
same,outcome,[10],inactive
same,Potency,[11],23.8 µM (active)
same,outcome,[12],inactive
same,Potency,[13],inactive
same,outcome,[14],inactive
same,outcome,[15],inactive
same,Potency,[16],inactive
same,outcome,[17],inactive
same,Potency,[18],inactive
same,Potency,Papain (Carica papaya),inactive
same,Potency,[19],inactive
same,Potency,[20],inactive
same,Potency,[21],inactive
same,Z-AUC,[22],0.0868 (inactive)
same,Z-AUC,[22]; measured here: PEO1 parental Z-AUC,0.677
same,Z-AUC,[22]; measured here: PEO4 Z-AUC,0.763
